Growth data for 40 compounds are collected here from PubChem BioAssay (NCI).

Each structure is given as a SMILES string. About 83,000 compounds went through this panel and 20% of them were active in at least one assay; those are over-represented in the sample as a whole.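 Results are percent growth after 48 hours of single-concentration exposure. 100 means growth as in untreated cells, lower positive values show inhibition; negative values down to -100 show cell death.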 Unmarked numbers belong to inactive results. Calls of active or inactive are those of the source.

The experiment relates to LOX IMVI melanoma. Nature of the experiment: NCI-60 one-dose screen, 48 h (100 = growth as untreated, 0 = no growth, -100 = all killed). The settings on record: 10 µM unless noted. The protocol:
Growth inhibition of the LOX IMVI human tumor cell line is measured as a screen for anti-cancer activity. Cells are grown in 96 well plates and exposed to the test compound for 48 hours. Compounds are tested at a single concentration, which is 10^-5 M for most compounds. The reported endpoint is percent growth (GI% or GIPRCNT), where numbers from 0 - 100% represent growth inhibition, and numbers from -100% - 0 represent cell death. For example, a value of 40 represents 60% growth inhibition. A value of 0 means no net growth occurred over the course of the experiment. A value of -40 indicates 40% of cells at the beginning of the experiment died by the end of the experiment. A value of -100 means all cells are dead at the end of the experiment.
NCI-60 Human Tumor Cell Lines Screen was performed using the standard one-dose NCI protocol, which is described in more detail at https://dtp.cancer.gov/discovery_development/nci-60/default.htm.
Compounds with GIPRCNT values below 10 were considered active. Activity score was based on GIPRCNT using the following formula: […]
Score is 0 for GIPRCNT values of 100 or above, 50 for GIPRCNT values of 0, and 100 for GIPRCNT values of -100.
In the case of `COc1ccc(OC)c(/C=C2\COc3ccc(O)cc3C2=O)c1`, the growth is 51.3%.
As to `O=C1C2=C(CCN(Cc3ccccc3)C2)N2CCN=C2N1Cc1ccc(F)cc1F`, the growth was 39.3%.
With `C=CC(=O)N[C@@H](Cc1ccc(-c2cc(Cl)cc(Cl)c2)cc1)[C@@H](O)[C@H](O)C(=O)O` the figure was 98.4%.
For `CC[C@]1(O)C[C@H]2CN(CCc3c([nH]c4ccccc34)[C@@](C(=O)OC)(c3cc4c(cc3OC)N(C=O)[C@H]3[C@@](O)(C(=O)OC)[C@H](OC(C)=O)[C@]5(CC)C=CCN6CC[C@]43[C@@H]65)C2)C1` the value was 28.8%.
With `O=C1c2ccccc2C(=O)c2cc(Cn3cc[n+](Cc4ccc5ccccc5c4)c3)ccc21` the figure was 94.9%.
With `Cc1nc2ccc(C(=O)NCc3cc(C(=O)O)c(C)o3)cc2nc1C`, the growth is 94.3%.
With `Cn1ccc(Cc2cnc(N)s2)n1` the figure was 103%; with `COc1ccc(CN2C(=O)/C(=C\c3cc(OC)c(OC)c(OC)c3)c3ccccc32)cc1`, -76% (active).
For `O=[N+]([O-])c1cccc(/C=C/c2ccccn2)c1` the value was 102%; for `COc1cc2c(O)n(CCCn3ccnc3)c3c4cnc5cccc(c(=O)c3c2cc1OC)c54`, 3.76% (active).
For `O=C1CSC(c2ccccc2Cl)N1c1nnc(Cn2cnnc2)o1` (stereo not given) the value was 62.5%.
As for `Cc1cc(-c2ccccc2)cc(SC#N)[n+]1[O-]`, the growth was 29.7%.
As for `CC[C@@H](C[C@H](CCO)c1ccccc1)c1cc2ccccc2o1`, the growth is 101%.
With `Cn1cc(-c2ccc3nc(-c4ccc(CC(=O)Nc5cc(C(C)(C)C)no5)cc4)cnc3c2)cn1` the figure was 20.1% [30 µM].
For `CCCCCOC(=O)c1ccc(NC(=O)CNCC(C)C)cc1` the value was 94.4%.
With `Cc1cccc(-c2cc(O)c(C(=O)N3CCOCC3)s2)c1` the figure was 33.2%.
With `Cc1c2c(cn1Cc1ccccc1)CCc1cn[nH]c1-2`, the growth is 90.8%.
For `COc1cc2c(cc1OC)-c1ccc3cc4c(cc3c1N(CCN(C)C)C2)OCO4` the value was -83.2% (active); for `CC(=O)Nc1nccs1`, 94.8%.
For `O=c1[nH]c(=O)n(C2CC(O)C(CO)O2)cc1CO` (stereo not given) the value was 96.1%; for `CCCCCCCCn1cc(C2=C(c3coc4ccc(OC)cc34)C(=O)NC2=O)c2ccccc21`, 61.2%; for `COc1c(C)cnc(CSc2nc(-c3ccc(C)cc3)cn2-c2ccc(Cl)cc2)c1C`, 96.5%.
With `CC(C)N(CCOC(=O)Nc1ccccc1Cl)C(C)C` the figure was 101%; with `NC(N)=N/N=C/c1ccc(Br)cc1`, 43%.
As for `C#CC[C@H](N)C(=O)O`, the growth is 94.7% [20 µM].
For `CCCCCCCCc1cc[n+](CC(=O)c2ccc(Br)cc2)cc1` the value was -84.8% (active).
With `Nc1c(C(=O)c2ccccc2)nnc2ncnn12`, the growth is 101%.
Turning to `CN1CCN(c2ccc3nc(/N=C/c4ccc5sc(-c6ccc([N+](=O)[O-])cc6)nc5c4)sc3c2)CC1`, the growth was 117%.
On to `CC(=O)Nc1ccc(C(=O)/C=C/c2ccccc2)cc1`, for which the growth was 61.8%.
Take `C[C@@H]1CC[C@@H]2[C@@H]1[C@H](OC(=O)/C=C/c1ccccc1)[C@]1(C3CCCCC3)C[C@@H](NC(=O)CO)[C@@]2(C)O1`: the growth is 100%.
`OC(c1cccc(OCc2ccccc2)c1)c1nnc(-c2ccccc2)o1` (stereo not given): the growth is 84.9%.
For `CC(C)c1ccc(C(=O)OC(=O)c2ccc(C(C)C)cc2)cc1` the value was 91.5%.
For `N#Cc1c(NC(=O)c2ccccc2I)sc2c1CCCC2` the value was 36.8%; for `Cc1nc(Nc2cccc(NC(=O)Nc3ccc(Cl)cc3)c2)c2ccccc2n1`, 88.7%; for `Cc1nc(Nc2ccc(NC(=S)Nc3ccccc3)cc2)nc2nc(Nc3cccc(Cl)c3)[nH]c(=O)c12`, 92%.
For `COc1ccc(-c2cc(-c3cc(OC)ccc3OC)[nH]c(=O)c2C#N)cc1` the value was 44.6%; for `CCOC(=O)c1ccc(-c2ccc3cc(OC)ccc3c2)nc1C`, 105%.
On to `Cc1nn(-c2ccccc2)c2c1C(c1ccc([N+](=O)[O-])cc1)C(C#N)=C(N)O2` (stereo not given), for which the growth was 101%.
With `COc1ccc(Cn2cnc3cc(C(=O)Nc4cccc5ccccc45)ccc32)c(OC)c1`, the growth is 12.1% [30 µM].
For `COc1ccc(/C(C)=C(\c2ccc(Cl)cc2)c2ccc(OCCCN(C)C)cc2)cc1F` the value was -74.1% (active).
